Each structure is given as a SMILES string. About 1,100 (1.7%) of roughly 63,000 compounds were called active. Many of the other results were omitted from the sample, so actives are more common in it than they were. Potency and affinity values are given separately. Values without a mark were called inactive. Cut-off read from the data, not from the text of the source: active = cytotoxicity above about 50%; inactive = the rest.

The experiment in a line: HPDE-C7 pancreatic duct cell viability loss – fluorescence, HTS (AID 430).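 Note: cells exposed to compound for 48 hours before viability readout; 0% = vehicle and 100% = reference cytotoxic drug.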 Particulars: HPDE-C7 pancreatic duct cells viability, at 10 µM, hits give high values.
With `Cc1ccc(O)c(-c2cc(C(=O)Nc3ccc(S(=O)(=O)N4CC(C)OC(C)C4)cc3)[nH]n2)c1` (configuration not stated), the cytotoxicity is -29.9%.
The figure for `O=C(c1cc(Cl)ccc1Cl)N1CCN(c2ccccn2)CC1` is 5.9%.
`COc1ccc(CN2CCN(S(=O)(=O)c3ccccc3)CC2)c(OC)c1`: the cytotoxicity was -0.4%.
The figure for `Cc1sc2ncnc(Sc3nnnn3-c3ccccc3)c2c1C` is 71% (active); for `CCc1cc2c(=O)c(-c3nc4ccccc4[nH]3)coc2cc1OC(=O)N1CCOCC1` it is -31.2%; for `CCn1c(Cc2ccc(OC)cc2)nnc1SCC(=O)Nc1nc2ccccc2s1` it is -6%.
In the case of `COc1ccccc1S(=O)(=O)Cc1ccc(C(=O)NCCN(C)C)o1` it was 8%.
In the case of `O=C(CSc1nnc(Cc2cc(=O)[nH]c(=O)[nH]2)n1-c1ccccc1)N1CCCC1` it was -9.2%.
In the case of `COCCNC(=O)CSc1nc2cc(OC)c(OC)cc2c(=O)n1Cc1ccco1`, the cytotoxicity is -1.3%.
In the case of `Cc1nn2c(-c3ccc(Cl)cc3Cl)nnc2s1`, the cytotoxicity was -9.3%.
On to `CCC(NC(C)C)C(O)c1ccc(O)c(O)c1` (configuration not stated), for which the cytotoxicity was 15.3%.
The figure for `Cn1c(-c2ccc3c(c2)OCO3)cnc1NCc1ccccc1` is -1.6%; for `Cn1c(-c2ccc3c(c2)OCO3)cnc1NCc1ccc(Cl)cc1` it is 43.1%; for `Cc1nn(CC(=O)NCc2ccccc2)c(=O)c2ccccc12` it is -4.9%.
In the case of `Cn1cc(/C=N/n2cnc3scc(-c4ccc(Cl)cc4)c3c2=O)c2ccccc21` it was 89.3% (active).
For `C/C=C/COC(=O)c1[nH]c2c(c1C)C(=O)CC(c1ccc(N(C)C)cc1)C2` (configuration not stated), the cytotoxicity is 11.6%.
The figure for `O=C(c1cc2cc(Cl)ccc2oc1=O)N1CCCC1` is -1.3%; for `O=C(NC1CCCC1)c1cnc2n(c1=O)CCS2` it is -10.2%.
For the compound `O=C(Nc1ccccn1)c1cccnc1`, the cytotoxicity is 0.9%.
With `O=C(CCNc1n[nH]c(=O)[nH]c1=O)N1CCOCC1`, the cytotoxicity is -0.4%.
The figure for `Cc1ccccc1Cn1cc(NC(=O)c2noc3c2CC(C(C)(C)C)CC3)cn1` (configuration not stated) is 25.7%; for `O=C(CCc1ccccc1)Nc1nnc(-c2cccs2)o1` it is -3%; for `CC1=C(C(N)=O)C(c2cccnc2)n2nc(-c3cccc(C)c3)nc2N1` (configuration not stated) it is -15.3%.
As to `O=C(c1cccs1)N(Cc1cccc(Cl)c1)C1CCS(=O)(=O)C1` (configuration not stated), the cytotoxicity was -4.1%.
Consider `CC(=O)C1=C(C)NC(SCC(=O)c2cc(Cl)ccc2Cl)=C(C#N)C1c1ccco1` (configuration not stated), for which the cytotoxicity is 53% (active).
For `CS(=O)(=O)N(CC(=O)NCCSCc1cccc(Cl)c1)c1ccc2c(c1)OCO2`, the cytotoxicity was 0.9%.
Turning to `Cc1ccc(NC(=O)CN(C)S(=O)(=O)c2cccc3cccnc23)cc1`, the cytotoxicity was 0.4%.
In the case of `COc1cccc(OCc2nc3ccccc3c(=O)n2N)c1` it was -8.2%; in that of `CCOc1ccc2[nH]c(=O)c(CN(Cc3ccco3)C(=O)c3cccc(F)c3)cc2c1`, 78% (active); in that of `COc1ccccc1-n1c(=O)[nH]c2c(C(N)=O)nc(-c3cccnc3)nc21`, 20.4%.
The figure for `Cc1ccc(CNC(=O)CN2CCN(Cc3ccc(C)cc3)C2=O)cc1` is -20.9%; for `Cc1nc2sc3c(c2c(=O)o1)CCCC3` it is 0%; for `O=C(NCc1ccccn1)c1ccc(=O)oc1` it is 0.8%.
The figure for `Cc1cc(C)nc(SCC(=O)c2ccc(O)cc2O)n1` is -21%.
In the case of `Cc1ccc(-c2nnn(CC(=O)N(Cc3cccs3)C(C(=O)NC(C)(C)C)c3ccco3)n2)o1` (configuration not stated), the cytotoxicity is -3.6%.
The figure for `CCOC(=O)C1=C(C)NC(=O)NC1c1ccc(OC)c(Cl)c1` (configuration not stated) is -1.8%; for `CN1CCN(c2ccccc2NC(=O)Cc2cn(C)c3ccccc23)CC1` it is -5.4%.
The figure for `Cc1ccc(C)c(CN2C(=O)C3(OCCCO3)c3ccccc32)c1` is -1.3%; for `CC(=O)Nc1ccc(S(=O)(=O)N2CCSC2c2ccccc2Cl)cc1` (configuration not stated) it is 3.4%; for `CC1CCC(C(=O)NC(C(=O)NCCN2CCC(C)CC2)C(C)C)CC1` (configuration not stated) it is -16.7%.
For the compound `O=C(CN1C(=O)c2ccccc2S1(=O)=O)N1CCN(Cc2ccc3c(c2)OCO3)CC1`, the cytotoxicity was -4.2%.
With `O=C(Nc1nccs1)c1ccc(Br)o1`, the cytotoxicity was -3.3%.
Regarding `Cc1cc(NC(=O)c2cc(-c3ccncc3)nc3c(C)cccc23)no1`, the cytotoxicity is 64.9% (active).
In the case of `COC(=O)c1c(F)c(F)c(NCCO)c(F)c1F`, the cytotoxicity is -3.7%.
In the case of `CC(=O)N(Cc1cc2ccc(C)c(C)c2n2nnnc12)C1CCCC1` it was -3.5%; in that of `NC(=O)c1cc(-c2ccccc2)nc(N2CCOCC2)n1`, 11.3%; in that of `COC(=O)c1c(NC(C)=O)sc2c1CCCC2`, -2%.
On to `O=C(Nc1cccc(NC(=O)N2CCN(c3ccccc3)CC2)c1)N1CCN(c2ccccc2)CC1`, for which the cytotoxicity was 56.3% (active).
Consider `COc1ccc(NC(=O)CSc2nnc(-c3ccco3)n2C)cc1`, for which the cytotoxicity is -10.6%.
The figure for `N#CCSc1nc2cc(C(=O)N3CCCC3)ccc2c(=O)n1Cc1ccccc1` is -0.6%; for `O=C1c2oc3ccc(Cl)cc3c(=O)c2C(c2cccc(Br)c2)N1CCO` (configuration not stated) it is 0.8%.
Turning to `CSc1ccc(S(=O)(=O)Nc2ccc3c(c2)OCCO3)cc1`, the cytotoxicity is 8.6%.
The figure for `CCOc1cccc2c1OC1(C)CC2NC(=O)N1c1cccc(F)c1` (configuration not stated) is -12.1%; for `CCc1c(C(=O)Nc2ccc(S(=O)(=O)N3CCOCC3)cc2)csc1C` it is 11%; for `CCOc1ccc2nc(C(C)O)[nH]c2c1` (configuration not stated) it is -5.7%.
In the case of `COc1ccc(CCNC(=O)Cn2c(=O)n(Cc3ccco3)c(=O)c3ccc(Cl)cc32)cc1OC` it was 13.9%.
In the case of `COc1ccc(NC(C)=O)cc1NC(=O)CSc1nnc(-c2cccnc2)n1C` it was -13.3%; in that of `CCC(C)(C)n1nnnc1C(c1ccccc1F)N1CCC(C(N)=O)CC1` (configuration not stated), 56.3% (active).
Consider `COc1ccccc1OCc1nc2c3c(-c4ccccc4)c(-c4ccccc4)oc3ncn2n1`, for which the cytotoxicity was 7.7%.
In the case of `Cn1c(Cn2c(=O)sc3ccccc32)nnc1SCc1ccc(F)cc1` it was -3.2%.
The figure for `COCC(=O)Nc1cc(OC)c(Cl)cc1OC` is -1.4%.
In the case of `Cc1ccc(CNC(=O)c2cc3c(=O)n4ccccc4nc3n(Cc3ccco3)c2=N)cc1` it was 104% (active); in that of `O=C(NC1CCS(=O)(=O)C1)c1cn(-c2ccccc2)nc1-c1ccccc1` (configuration not stated), 59.8% (active); in that of `CCOC(=O)N1CCN(C(=O)c2cc3sccc3n2C)CC1`, -9.1%.
In the case of `S=c1[nH]nc(Cc2c[nH]c3ccccc23)o1`, the cytotoxicity was -0.8%.
Turning to `CCOc1ccc2[nH]c(=O)c(CN(Cc3ccccc3)C(=O)N3CCCC3)cc2c1`, the cytotoxicity is -4.5%.
For the compound `CCN(CC)c1ccc2c(c1)OC(N)=C(C#N)C2c1cccnc1` (configuration not stated), the cytotoxicity was 64.4% (active).
With `N#Cc1c(-c2cccs2)cc(-c2ccccn2)nc1N`, the cytotoxicity is 42.3%.
Regarding `Cc1nnc(SCCn2c(N3CCN(C)CC3)nc3c2c(=O)n(C)c(=O)n3C)s1`, the cytotoxicity is -5.2%.
In the case of `COC(=O)CSC1=C(C#N)C(c2ccccc2)CC(=O)N1` (configuration not stated), the cytotoxicity was -10%.
Consider `COc1cc2[nH]c(=O)n(CCC(=O)N3CCN(c4cc(Cl)ccc4C)CC3)c(=O)c2cc1OC`, for which the cytotoxicity was 63.8% (active).
`O=C(O)c1cccc(Nc2nc(N3CCOCC3)nc(N3CCOCC3)n2)c1`: the cytotoxicity was -10%.
Consider `Cc1ccc(Nc2nc(CSc3nnnn3-c3ccccc3)cc(=O)[nH]2)cc1`, for which the cytotoxicity is 12%.
The figure for `O=C(c1ccccc1C(=O)N1CCN(c2ccc(F)cc2)CC1)N1CCN(c2ccc(F)cc2)CC1` is 2.5%.
As for `COC(=O)Nc1sccc1C(=O)Nc1sccc1C(=O)OC`, the cytotoxicity was 3.5%.
In the case of `COCCn1c(SCC(=O)N2CCCc3ccccc32)nnc1-c1ccco1` it was -4.5%; in that of `Cc1cnc(C(=O)Nc2ccc(N3CCN(C(=O)OC(C)(C)C)CC3)cc2)cn1`, 50.5% (active); in that of `O=C(CSc1nc2sc3c(c2c(=O)n1-c1ccccc1)CCCC3)NCc1ccco1`, 85.6% (active).
In the case of `CCOC(=O)c1sc(NC(=O)CSc2ncn(-c3ccccc3)n2)nc1C` it was 70.4% (active).
The figure for `CCOC(=O)Cn1nnc(-c2ccc(OCC(C)C)cc2)n1` is -9.5%; for `CC(=O)N1CCN(C(=O)COc2ccc(Br)cc2)CC1` it is 4.1%.
For the compound `C=CCNc1oc(Cc2cccc3ccccc23)nc1C#N`, the cytotoxicity was -12%.
As to `CN(C)C(=O)N1CCC(C(=O)NCc2ccccc2)CC1`, the cytotoxicity was -9.6%.
The figure for `O=C(Nc1nnc(-c2cccs2)o1)c1cccc(Oc2ccccc2)c1` is 50.4% (active); for `NC1(N)OC(CN2C(=O)c3ccccc3C2=O)CS1` (configuration not stated) it is -15%.
For the compound `COc1ccc(-c2n[nH]c(C)c2-c2cnn(-c3ccccc3)c2)c(O)c1`, the cytotoxicity is 36.4%.
With `CCS(=O)(=O)CCSc1nc2ccccc2s1`, the cytotoxicity was -17.4%.
Turning to `COCc1cc(CN2CCCC2)c(O)c2ncccc12`, the cytotoxicity was -11.9%.
Regarding `CCSc1nnc(NC(=O)C(Cc2ccccc2)n2cccc2)s1` (configuration not stated), the cytotoxicity was -8.7%.
In the case of `O=c1cc(-c2ccccc2)c2ccccc2[nH]1` it was -20.9%; in that of `CCOC(=O)c1c(C)[nH]c(C(=O)Cn2c(=O)c3c(ncn3CC)n(Cc3ccccc3)c2=O)c1C`, 4.9%; in that of `Cc1nn(C(C)(C)C)c(OC(=O)c2cccs2)c1S(=O)(=O)c1ccccc1`, 54.2% (active).
With `O=C(c1cc(-c2cccs2)on1)N1CCN(c2ccccc2)CC1`, the cytotoxicity was 51.3% (active).
The figure for `CC(C)CNc1nc(Oc2ccc(=O)n(C)n2)nc(N2CCOCC2)n1` is -7.6%; for `CCCCCN=Cc1c(C)[nH]n(-c2nc3ccccc3s2)c1=O` it is 1.2%.
Take `CN1/C(=C/C(=O)c2nc(S(C)(=O)=O)ncc2Cl)C(C)(C)c2ccccc21`: the cytotoxicity was 110% (active).
The figure for `O=C(c1ccc(F)cc1)c1ccc(N2CCCC2)cc1` is -17.7%.
In the case of `NC(=O)CSc1nnc2sc3ccccc3n12` it was 3.6%; in that of `Cc1ccc2nc(NCc3ccccc3)[nH]c2c1`, 70.4% (active).
In the case of `COc1cccc(-c2nc(NC(C)C)c3ccccc3n2)c1O` it was 23.8%; in that of `CCOC(=O)c1c(N)sn(-c2ccccc2)c1=S`, -2%; in that of `COc1ccc(N2CCN(C(=O)c3cc4c(-c5cccc(OC)c5)nn(C)c4s3)CC2)cc1`, -2.7%.

The values are drawn from PubChem BioAssay AID430 (Sanford-Burnham Center for Chemical Genomics, 2006).
